For assay [1], the target named is Arylsulfatase A (Homo sapiens) (UniProt P15289). Description: qHTS screen for enhancers of Arylsulfatase A (ASA1): LOPAC Validation Assay (AID 720538). An outline of the steps: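 MLD patient fibroblasts (SV40, ASA-I179S), 1536-well; adhere 6 hrs; cpd 48h, 37 degree C, 5% CO2; pNCS 0.5mM final in lysis buffer, 14h RT; stop 1N NaOH final; fluor. Ex525/Em598.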
Assay [2] can be described thus: qHTS for compounds that reverse cellular toxicity of Amyloid beta (A-beta) peptide in yeast: LOPAC Validation Assay (AID 720559).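 Note: plate controls were DMSO for no effect and equimolar ferric chloride plus clioquinol rescue for full effect.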 Put shortly: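 Medium dispensed, compounds pinned, A-beta yeast suspension added; plates held at 30 C for 48 hr; absorbance measured at 600 nm to gauge growth; values scaled between DMSO and FeCl3/clioquinol (equimolar) controls.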
(In qHTS, concentration-response curves come from the screen itself.)

Assay [3] in a line: qHTS for Activators of Parkin Expression: LOPAC Validation Assay (NLuc Reporter) (AID 720572). Put shortly:
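Cells harboring the Parkin-promoter coincidence reporter were treated for 24 h at seven concentrations. NLuc output was measured sequentially after the FLuc channel and scaled between DMSO and positive control values.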

Assay [4] in a line: qHTS for Activators of Parkin Expression: LOPAC Validation Assay (FLuc Reporter) (AID 720573). An outline of the steps: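 Cells seeded, 24 h; compounds pinned, 7-pt dose response; 24 h at 37 C/5% CO2; volume reduced; FLuc reagent 10 min RT; luminescence read. Normalization: DMSO = 0, positive control = 100%.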
Assay [5] addresses T1, Hexokinase-4 (Homo sapiens) + Glucokinase regulatory protein (Homo sapiens) (UniProt P35557+Q14397). Kind of assay: qHTS assay for inhibitors of recombinant human GCK-GKRP interaction: Diaphorase-coupled assay (AID 743205). Put shortly: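 25 mM Hepes pH 7.6, 5 mM glucose, 0.4 mM ATP, 4 U/ml G6PDH; 10 nM each GST-GCK/FLAG-GKRP. Kinetic fluorescence read, 1/min × 30 min. Normalized: DMSO ± enzyme = max/min.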

Assay [6] concerns the target T1, Hexokinase-4 (Homo sapiens) + Glucokinase regulatory protein (Homo sapiens). Kind of assay: qHTS assay for inhibitors of recombinant human GCK-GKRP interaction: ADP-Glo assay (AID 743206).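 Note: plate controls were DMSO plus enzyme for no effect and no enzyme for full effect.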 Put shortly:
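Pin-transferred compounds meet a 15 nM GST-GCK/15 nM FLAG-GKRP/2 uM S6P mix (dispense concentrations). ATP is then added to 0.4 mM final with 5 mM glucose, and the reaction runs 60 min at room temperature. ADP is quantified luminescently.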

The target is the same in assay [7]. Description: qHTS assay for inhibitors of recombinant human GCK-GKRP interaction: HTRF assay (AID 743207).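 Note: 0% = DMSO with GCK present and -100% = DMSO wells lacking GCK.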 An outline of the steps:
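5 nM GST-GCK + 5 nM FLAG-GKRP + 2 uM S6P, pH 7.1 buffer (25 mM Hepes, 2 mM MgCl2, 25 mM KCl, 1 mM DTT, Tween/BSA); pin-transferred cpd; anti-FLAG XL665/anti-GST K; 60 min RT; HTRF.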

The nature of assay [8]: qHTS Assay for Identifying Gametocytocidal Compounds (AID 743244).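 For max response: % is set by controls: 0 for no effect and ±100 for the full control effect; actives lower the fluorescent signal which means gametocytes are killed.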 Note: potency is the fitted concentration of half-maximal effect. To be noted: P. falciparum 3D7 stage III-V gametocytes, alamarBlue, 72 h; max response: stronger effect = lower value. Put shortly:
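Using 20,000 stage III–V 3D7 gametocytes per well, compounds were incubated 72 h under 37 °C/5% CO2. Viability was then assessed by 24 h alamarBlue reduction, measured fluorometrically at 525/598 nm.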

A number with no mark means an inactive call. Inconclusive results are not listed. Calls of active or inactive are those of the source. Calls come from the whole dose curve; as a rule, active = well fitted curve in the direction sought with a large enough effect; inconclusive = small, poorly fitted or top-dose-only effect, or another doubt; inactive = no such curve, though single readings can be large; an effect the other way counts as inactive or inconclusive.

T1 sequence (P35557 whole entry, looked up): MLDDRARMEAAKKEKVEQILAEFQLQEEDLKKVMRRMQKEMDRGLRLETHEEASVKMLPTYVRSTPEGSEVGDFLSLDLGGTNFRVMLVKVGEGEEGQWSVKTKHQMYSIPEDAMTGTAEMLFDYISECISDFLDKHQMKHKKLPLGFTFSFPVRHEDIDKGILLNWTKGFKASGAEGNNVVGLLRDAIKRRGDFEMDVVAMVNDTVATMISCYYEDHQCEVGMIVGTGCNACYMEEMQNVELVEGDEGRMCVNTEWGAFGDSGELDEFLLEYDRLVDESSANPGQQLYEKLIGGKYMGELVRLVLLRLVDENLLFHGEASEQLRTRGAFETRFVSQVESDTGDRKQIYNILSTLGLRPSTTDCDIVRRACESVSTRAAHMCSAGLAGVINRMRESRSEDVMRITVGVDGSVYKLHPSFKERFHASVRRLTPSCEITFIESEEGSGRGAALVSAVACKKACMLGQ
T1 sequence (Q14397 whole entry, looked up): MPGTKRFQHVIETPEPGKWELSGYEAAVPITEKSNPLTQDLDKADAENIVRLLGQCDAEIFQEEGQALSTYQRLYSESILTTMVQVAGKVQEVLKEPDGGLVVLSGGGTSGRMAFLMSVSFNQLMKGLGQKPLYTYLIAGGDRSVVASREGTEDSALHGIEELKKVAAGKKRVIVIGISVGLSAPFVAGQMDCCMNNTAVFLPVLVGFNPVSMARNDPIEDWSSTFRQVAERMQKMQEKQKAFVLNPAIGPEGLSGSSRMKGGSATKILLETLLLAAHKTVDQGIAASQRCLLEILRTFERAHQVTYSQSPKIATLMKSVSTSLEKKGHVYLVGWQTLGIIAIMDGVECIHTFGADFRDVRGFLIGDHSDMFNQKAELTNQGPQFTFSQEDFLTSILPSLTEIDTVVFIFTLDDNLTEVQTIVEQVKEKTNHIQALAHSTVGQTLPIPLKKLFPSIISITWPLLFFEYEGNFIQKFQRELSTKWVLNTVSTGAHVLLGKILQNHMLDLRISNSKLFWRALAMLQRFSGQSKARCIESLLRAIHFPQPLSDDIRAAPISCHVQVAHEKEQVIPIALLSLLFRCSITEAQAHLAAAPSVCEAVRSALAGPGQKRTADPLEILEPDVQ
Chain of Arylsulfatase A (Homo sapiens) (P15289 whole entry, looked up): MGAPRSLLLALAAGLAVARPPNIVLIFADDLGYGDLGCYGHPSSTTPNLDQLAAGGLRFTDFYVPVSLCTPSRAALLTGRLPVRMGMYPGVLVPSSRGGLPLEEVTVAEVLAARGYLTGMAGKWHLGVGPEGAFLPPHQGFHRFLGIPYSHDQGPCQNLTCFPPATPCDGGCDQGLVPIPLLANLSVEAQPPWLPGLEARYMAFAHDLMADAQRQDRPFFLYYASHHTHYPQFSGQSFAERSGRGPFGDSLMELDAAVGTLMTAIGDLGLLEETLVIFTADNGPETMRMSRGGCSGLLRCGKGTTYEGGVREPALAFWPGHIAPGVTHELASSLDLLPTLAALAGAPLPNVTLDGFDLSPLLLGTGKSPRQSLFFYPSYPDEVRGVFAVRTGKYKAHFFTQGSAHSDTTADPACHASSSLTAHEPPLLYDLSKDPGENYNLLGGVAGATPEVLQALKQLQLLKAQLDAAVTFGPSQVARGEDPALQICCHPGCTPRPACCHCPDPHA

For the compound `C[C@@H](NCCc1ccc(O)cc1)[C@@H](O)c1ccc(O)cc1`, the Potency entry in assay [1], in assay [3], in assay [4], in assay [5], in assay [6] and in assay [7] was “inactive” in each case. In assay [2], the compound was classed as inactive. Moreover, the max response in assay [8] was 2.62%.

Consider `Cc1ccc2c(c1)C(N1CCN(C)CC1)=Nc1cccnc1N2`, for which the Potency entry in assay [1], in assay [3], in assay [4], in assay [5], in assay [6] and in assay [7] was “inactive” each time. Further, the result in assay [2] was inactive. In addition, the max response in assay [8] was 23%.

For the compound `N=C(N)SCCc1cnc[nH]1`, the Potency entry in assay [1], in assay [3], in assay [4], in assay [5], in assay [6] and in assay [7] was “inactive” each time. Besides, the call in assay [2] was inactive. Further, the max response in assay [8] is 9.89%.

Turning to `NCCC1CCCC(CCN)N1` (stereo unspecified), the Potency result in assay [1], in assay [3], in assay [4], in assay [5], in assay [6] and in assay [7] was “inactive” throughout. The call in assay [2] was inactive. Moreover, the max response in assay [8] was 30.6%.

For `CO/N=C(\C(=O)N[C@@H]1C(=O)N2C(C(=O)O)=C(CSc3nc(=O)c(O)nn3C)CSC12)c1csc(N)n1` (stereo partly specified), the Potency entry in assay [1], in assay [3], in assay [4], in assay [5], in assay [6] and in assay [7] was “inactive” throughout. The result in assay [2] was inactive. For the same compound, the max response in assay [8] is 32.5%.

Consider `O=C(c1ccc2c(c1)OCCO2)N1CCCCC1`, for which the Potency entry in assay [1], in assay [3], in assay [4], in assay [5], in assay [6] and in assay [7] was “inactive” in each case. In addition, in assay [2], the compound was called inactive. For the same compound, the max response in assay [8] is 22.1%.

For `C=CCNc1ncnc2ccc(Br)cc12`, the Potency result in assay [1], in assay [3], in assay [4], in assay [5], in assay [6] and in assay [7] was “inactive” in each case. The compound was called inactive in assay [2]. Besides, the max response in assay [8] is 27.4%.

`c1ccc2c(c1)CCC[C@H]2Nc1nc2ccccc2[nH]1`: the Potency entry in assay [1], in assay [3], in assay [4], in assay [5], in assay [6] and in assay [7] was “inactive” each time. Further, the compound was called inactive in assay [2]. In assay [8], the max response is 12.6%.

For `C=CCn1c(=O)c2c(nc(-c3ccc(S(=O)(=O)O)cc3)n2C)n(C)c1=O`, the Potency entry in assay [1], in assay [3], in assay [4], in assay [5], in assay [6] and in assay [7] was “inactive” each time. Further, the compound was classed as inactive in assay [2]. Moreover, the max response in assay [8] is 2.53%.

Consider `C=CC[C@H](N)C(=O)O`, for which the Potency result in assay [1], in assay [3], in assay [4], in assay [5], in assay [6] and in assay [7] was “inactive” throughout. In addition, the compound was called inactive in assay [2]. For the same compound, in assay [8], the max response was 18.7%.

Take `NC1(C(=O)O)CCc2cc(C(=O)O)ccc21` (stereo unspecified): the Potency result in assay [1], in assay [3], in assay [4], in assay [5], in assay [6] and in assay [7] was “inactive” in each case. The compound was classed as inactive in assay [2]. Moreover, in assay [8], the max response is 9.78%.

As for `CCCCCCC/C=C\CCCCCCCCC(=O)O`, the Potency entry in assay [1], in assay [3], in assay [4], in assay [5], in assay [6] and in assay [7] was “inactive” in each case. Moreover, in assay [2], the compound was classed as inactive. Moreover, the max response in assay [8] is 37.6%.

Regarding `O=c1ccn([C@@H]2O[C@H](COP(=O)(O)OP(=O)(O)O)[C@@H](O)[C@H]2O)c(=O)[nH]1`, the Potency entry in assay [1], in assay [3], in assay [4], in assay [5], in assay [6] and in assay [7] was “inactive” in each case. In addition, in assay [2], the compound was classed as inactive. The max response in assay [8] was 17.2%.

As to `CC1CCN(CC[C@H]2CCCN2S(=O)(=O)c2cccc(O)c2)CC1`, the Potency result in assay [1], in assay [3], in assay [4], in assay [5], in assay [6] and in assay [7] was “inactive” throughout. For the same compound, the compound was called inactive in assay [2]. Also, the max response in assay [8] is 10.9%.

Consider `NCCNS(=O)(=O)c1cccc2c(Cl)cccc12`, for which the Potency entry in assay [1], in assay [3], in assay [4], in assay [5], in assay [6] and in assay [7] was “inactive” each time. Besides, the call in assay [2] was inactive. Also, the Potency in assay [8] is 3.16 µM (active).

For `CNc1cc(NS(=O)(=O)c2ccc(N)cc2)nc(NC)n1`, the Potency result in assay [1], in assay [3], in assay [4], in assay [5], in assay [6] and in assay [7] was “inactive” in each case. For the same compound, in assay [2], the outcome was inactive. For the same compound, the max response in assay [8] was 12.8%.

`C[C@H]1CC2C3CCC4=CC(=O)C=C[C@]4(C)[C@@]3(Cl)[C@@H](O)C[C@]2(C)[C@@]1(O)C(=O)CO` (stereo partly specified): the Potency entry in assay [1], in assay [3], in assay [4], in assay [5], in assay [6] and in assay [7] was “inactive” each time. Besides, the call in assay [2] was inactive. Moreover, the max response in assay [8] is -6.5%.

Turning to `NCCCCN`, the Potency result in assay [1], in assay [3], in assay [4], in assay [5], in assay [6] and in assay [7] was “inactive” in each case. Moreover, the compound was classed as inactive in assay [2]. Further, the max response in assay [8] is 15.5%.

Turning to `CC(C)NC[C@H](O)COc1ccc(CC(N)=O)cc1`, the Potency result in assay [1], in assay [3], in assay [4], in assay [5], in assay [6] and in assay [7] was “inactive” in each case. In addition, the compound was classed as inactive in assay [2]. The max response in assay [8] is 5.76%.

Regarding `COc1ccccc1N1CCN(CCN(C(=O)c2ccc(F)cc2)c2ccccn2)CC1`, the Potency result in assay [1], in assay [3], in assay [4], in assay [5], in assay [6] and in assay [7] was “inactive” throughout. Further, the compound was classed as inactive in assay [2]. Also, in assay [8], the max response is 23.7%.

As for `Oc1ccc(Cn2cc[nH]c2=S)cc1`, the Potency result in assay [1], in assay [3], in assay [4], in assay [5], in assay [6] and in assay [7] was “inactive” each time. Moreover, the compound was called inactive in assay [2]. In addition, in assay [8], the max response is 24%.

On to `CCCCC[C@H](CC(=O)NO)C(=O)N[C@H](C(=O)N1CCC[C@H]1CO)C(C)C`, for which the Potency result in assay [1], in assay [3], in assay [4], in assay [5], in assay [6] and in assay [7] was “inactive” in each case. Further, the result in assay [2] was inactive. For the same compound, the max response in assay [8] was 14.1%.

Regarding `Nc1nc2c(nc(Br)n2C2OC3COP(=O)(O)O[C@@H]3C2O)c(=O)[nH]1` (stereo partly specified), the Potency entry in assay [1], in assay [3], in assay [4], in assay [5], in assay [6] and in assay [7] was “inactive” throughout. For the same compound, the result in assay [2] was inactive. The max response in assay [8] was 9.58%.

In the case of `CCc1ccc2c(-c3cccc(Cl)c3)nc(=O)n(CC)c2n1`, the Potency entry in assay [1], in assay [3], in assay [4], in assay [5], in assay [6] and in assay [7] was “inactive” each time. Besides, the call in assay [2] was inactive. Besides, the max response in assay [8] was 15.8%.

Consider `O=C(O)C1=CCCNC1`, for which the Potency entry in assay [1], in assay [3], in assay [4], in assay [5] and in assay [6] was “inactive” throughout. Besides, in assay [2], the call was inactive. Besides, in assay [8], the max response was 15%.

Regarding `CCSC(=N)N`, the Potency entry in assay [1], in assay [3], in assay [4], in assay [5] and in assay [6] was “inactive” in each case. Also, the outcome in assay [2] was inactive. For the same compound, the max response in assay [8] is 12.9%.

(Values after PubChem BioAssay (NCATS).)
